# Sampled rows, rich in hits. Any-hit rate of the full collection: about 21%.
# Shiga toxin inh – A qHTS for Small Molecule Inhibitors of Shiga Toxin | Vero cells, Shiga toxin protein synthesis inhibition reporter | inhibition, % at 38.7 µM | 9.2% of 290,000 active | AID 2315, 2010; in the data active = inhibition mostly above about 28%, no sharp cut-off; inactive = mostly below about 43%; note: 0% is about no effect
# NS1 inh – qHTS Assay for Inhibitors of Influenza NS1 Protein Function | AID 2326, 2010 | 0.4% of 270,000 active | Potency, µM (top dose mostly 46.1 µM), inactives show at the top dose activity, positive = more growth; calls by dose curve; note: potency is the fitted concentration of half-maximal effect; actives are rising curves; nearly all actives have a fitted effect of over 50% in size
#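 Read-out: OD600 growth recovery of NS1-expressing budding yeast. Cells grown overnight at 30C in -URA glucose medium, washed, resuspended and diluted 1:100 in 2% galactose assay medium, pH 6.0. Same strain lacking NS1 served as positive control.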
# Cycloheximide cs – Cycloheximide Counterscreen for Small Molecule Inhibitors of Shiga Toxin. cell reporter, cycloheximide protein synthesis inhibition counterscreen. max response, %. 12% of 300,000 active. AID 2314, 2010; in the data active = max response mostly above about 13%, no sharp cut-off; inactive = mostly below about 14%; note: read at 38.3 µM for the half of the compounds with a filed dose; 0% is about no effect
# Pf growth 96h – Primary qHTS for delayed death inhibitors of the malarial parasite plastid, 96 hour incubation; P. falciparum luciferase reporter growth, 96 h; Potency, µM (top dose mostly 28.7 µM), inactives show at the highest dose activity change, negative = inhibition, actives largely listed as inhibitors; 6.9% of 320,000 active; note: potency is the fitted concentration of half-maximal effect; % is set by controls: 0 for no effect and ±100 for the full control effect
#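 Two parasite generations (96 h, 37 C, 5% CO2) of compound exposure in infected erythrocytes (0.05% parasitemia, 2% hematocrit). Luciferase-reporter P. falciparum; decreased luminescence indicates inhibited growth, aimed at apicoplast-acting delayed death.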
# Pf growth 48h – Primary qHTS for delayed death inhibitors of the malarial parasite plastid, 48 hour incubation. P. falciparum luciferase growth in erythrocytes, 48 h. Potency, µM (doses to about 28.7 µM), without a hit: at the highest dose activity change, negative = inhibition, hits mostly inhibitors. 5.9% of 310,000 active. AID 504832, 2011; note: potency is the fitted concentration of half-maximal effect; % is set by controls: 0 for no effect and ±100 for the full control effect
#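 Firefly luciferase activity from engineered P. falciparum reports growth; inhibitors lower the luminescent signal. Cultures contained 2% hematocrit erythrocytes at 0.1% final parasitemia.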
# Giardia FBPA inh – qHTS Assay for Inhibitors of Fructose-1,6-bisphosphate Aldolase from Giardia Lamblia | A8B2U2 | purified Giardia FBPA | Potency, µM (top dose mostly 59.6 µM), for inactives: top-dose activity, negative = inhibition, most hits filed as inhibitors | 0.71% of 290,000 active | AID 2451, 2010; note: potency is the fitted concentration of half-maximal effect; % is set by controls: 0 for no effect and ±100 for the full control effect; nearly all actives have a fitted effect of over 55% in size
# Target sequence (A8B2U2 whole entry, looked up): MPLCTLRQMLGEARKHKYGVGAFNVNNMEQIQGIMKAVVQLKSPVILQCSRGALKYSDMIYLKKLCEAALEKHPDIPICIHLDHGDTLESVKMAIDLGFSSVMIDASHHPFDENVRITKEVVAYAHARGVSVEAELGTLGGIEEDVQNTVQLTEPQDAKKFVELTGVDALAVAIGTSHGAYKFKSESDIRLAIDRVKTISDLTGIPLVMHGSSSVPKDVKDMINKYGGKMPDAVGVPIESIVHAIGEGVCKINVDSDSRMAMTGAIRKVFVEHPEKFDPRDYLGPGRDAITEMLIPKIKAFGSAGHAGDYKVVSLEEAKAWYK
#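 Giardia FBPA (40 nM reagent) was preincubated 10 min at RT with compound (up to 57.5 uM final), then substrate plus GAPDH/TPI/NAD/arsenate coupling system with diaphorase/resazurin was added; resorufin fluorescence (525/598 nm) was read after 20 min.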
# Starred values were filed as active, the others as inactive; i = inactive; ? = inconclusive; . = not tested or not shown; + = active, no number; [ ] = remark or other dose. Unless noted, calls come from the whole dose curve; as a rule, active = well fitted curve in the direction sought with a large enough effect; inconclusive = small, poorly fitted or top-dose-only effect, or another doubt; inactive = no such curve, though single readings can be large; an effect the other way counts as inactive or inconclusive.
SMILES,Shiga toxin inh,NS1 inh,Cycloheximide cs,Pf growth 96h,Pf growth 48h,Giardia FBPA inh
Cc1[nH][nH]c(=O)c1N=Nc1ccccc1C#N,40,.,50*,23%,-18%,-24%
O=C(NCc1ccco1)Nc1ccc2nsnc2c1,42,1%,30*,-22%,41%,?
COc1ccc(-c2nc(C#N)c(NCC3CCCO3)o2)cc1OC (stereo not given),11,-15%,23*,18%,1%,1%
CC(C)N(Cc1ccccc1)C(=O)CCS(=O)(=O)c1ccc2c(c1)oc(=O)n2C,-3,8%,-4,?,-18%,-5%
FC(F)(F)c1ccccc1NC(=S)N1CCCC1,-2,-2%,9,13%,125%,1%
CN(C)c1ccnc(Oc2ccc(Cl)cc2)c1C#N,127*,-16%,69*,?,41%,-7%
Cc1ccc(OCCn2cnc3ccccc3c2=O)c([N+](=O)[O-])c1,52*,10%,50*,?,100%,0%
N#Cc1nc(-c2ccccc2Cl)oc1NCC1CCCO1 (stereo not given),91*,-12%,16,-13%,.,0%
Oc1ccccc1-c1n[nH]c(=S)n1Cc1ccccc1,-8,-1%,-2,17%,-7%,7%
O=C(COC(=O)CCc1c[nH]c2ccccc12)NC1CCS(=O)(=O)C1 (stereo not given),-2,-2%,1,8%,-2%,?
Cc1cccc(NC(=O)C2CCN(S(=O)(=O)c3c(C)[nH]c(=O)[nH]c3=O)CC2)c1,-27,-1%,-2,13µM*,46%,3%
Cc1nc(NC(=O)c2ccccc2)sc1-c1csc(Nc2ccc(F)cc2)n1,22,?,10,3.7µM*,?,-9%
c1ccc2c(c1)nnn2CN1CCOCC1,.,0%,.,.,.,.
Cc1cc(C(=O)COC(=O)/C=C/c2cccc(F)c2)c(C)n1C,77*,.,29*,43%,35%,3%
O=C(NCCCN1CCOCC1)c1onc(CSc2nc3ccccc3[nH]2)c1C(=O)NCCCN1CCOCC1,0,-14%,-1,74%,22%,-1%
O=C(CSCCO)Nc1ccc(C2CCCCC2)cc1,97*,-40%,48*,.,80%,-5%
CCOc1ccccc1C(=O)NCC(=O)NCCCSc1ccccc1,16,-3%,10,-1%,-7%,.
COc1ccc(OCc2cc(C(=O)NCC3CCCCO3)no2)c(Cl)c1 (stereo not given),74*,-28%,46*,23%,-9%,3%
COCCNC(=O)c1c[nH]c2ccc(S(=O)(=O)Nc3ccccc3F)cc2c1=O,2,6%,-4,-18%,3%,-1%
CCC(C)c1ccc(NC(=O)N2CCOCC2)cc1 (stereo not given),68*,-27%,41*,25%,93%,-3%
CCc1ccc(-c2cc(C)no2)cc1S(=O)(=O)N1CCN(c2ccccc2)CC1,-6,12%,-1,3%,?,.
Cc1ccc(C(=O)NNS(=O)(=O)c2ccc(F)cc2)cc1,21,?,7,5%,0%,-14%
Cc1ccc(S(=O)(=O)N2CCCCC2)cc1NC(=O)c1ccc2c(c1)OCO2,-6,-15%,-2,9%,-8%,-1%
CN(C)c1cccc2c1c(NC(=O)c1ccc(F)cc1)nn2C,7,-5%,-2,2%,-2%,?
COC(=O)c1ccc(OCC(O)CN2C(=O)c3ccccc3S2(=O)=O)cc1 (stereo not given),2,-12%,9,?,1%,6%
SMILES,Shiga toxin inh,NS1 inh,Cycloheximide cs,Pf growth 96h,Pf growth 48h,Giardia FBPA inh
Cc1ccc(C(=O)NNC(=O)COC(=O)COc2ccccc2C#N)cc1,.,.,.,-3%,-18%,.
COc1ccccc1N1CCN(C(=O)c2c(-c3c(F)cccc3Cl)noc2C)CC1,-3,-16%,-1,12µM*,?,8%
O=C(NC(=O)N1CCN(c2ccccc2)CC1)c1ccc(Cl)cc1,+,3%,42*,149%,196%,3%
COc1ccccc1Oc1ccc2c(c1)C(=O)N(CC1CCCO1)C2=O (stereo not given),46*,-4%,37*,19%,19%,2%
Cc1cccc(OCCOCCSc2ncccn2)c1,41,-7%,10*,-28%,19%,-4%
O=C(NCc1ccc(F)cc1)C(c1ccc(Cl)cc1)N(C(=O)c1csnn1)C1CC1 (stereo not given),-4,14%,-5,-18%,-8%,2%
CC(=O)O[C@@H]1[C@H](OC(=O)CC(C)C)c2c(ccc3ccc(=O)oc23)OC1(C)C,-14,-28%,-4,?,-15%,-4%
O=C(c1ccccc1)N1CCN(C(=O)c2ccccc2)CC1,-5,1%,6,-27%,31%,-1%
CC(C)CNC(=O)Nc1ccc(F)c(Cl)c1,40,-31%,26*,?,4%,-6%
COc1ccc(OC)c(NC(=O)COc2ccc3c(c2)CCC3)c1,.,.,.,?,13µM*,.
S=C(Nc1ccccc1)N1CCCCC1,18,0%,6,1%,39%,-7%
C=CCN=C1S/C(=C/c2ccc([N+](=O)[O-])cc2)C(=O)N1CC=C,-2,-6%,-1,?,-7%,3%
O=C(CCl)Nc1ccc(N2CCCCCC2)cc1,58,-36%,20*,?,?,-16%
CN1C(=O)/C(=C/c2cccn2-c2ccc3ccccc3c2)C(=O)NC1=S,-7,-59%,14,-9%,-5%,?
O=C1c2ccccc2C(=O)C1c1nccc2ccccc12,97*,0%,41*,9%,71%,-7%
O=C(Nc1ccc2[nH]c(=S)sc2c1)Nc1ccccc1F,70*,7%,70*,118%,338%,1%
CC(C)(C)NC(=O)c1ccc2c(c1)N(CC(=O)N1CCCC1)C(=O)C(C)(C)O2,.,-5%,-2,?,-11%,2%
Cc1ccc(C)c(S(=O)(=O)N(C)C2(C)CCS(=O)(=O)C2)c1 (stereo not given),.,.,.,40%,30%,.
Fc1ccc(Br)cc1/C=N/N1CCN(c2ccccc2)CC1,.,2%,10,-12%,29%,7%
CN(C)c1ccc(/C=N/OC(=O)Nc2ccccc2)cc1,52*,-11%,37*,?,96%,-13%
COc1ccc(N2CCN(CC(=O)Nc3ccccc3SC)CC2)cc1,-16,-3%,-1,?,-11%,1%
CCCN(C(=O)c1ccco1)c1nnc(-c2ccncc2)s1,37,-8%,9,229%,66%,-4%
Cc1ccccc1Nc1cc(=O)oc2ccccc12,17,-47%,7,13µM*,.,-2%
C#CCOc1ccc2c3c(c(=O)oc2c1)CCCC3,.,-40%,14*,308%,36%,-7%
CC(C)CCOP(=O)(c1ccccc1)c1ccccc1,-2,6%,-2,?,15µM*,3%
CC(C)c1nnc(NC(=O)c2cccs2)s1,70*,-38%,58*,220%,218%,-12%
C=CCNC(=O)N1CCc2nc(CCCC)c3c(c2C1)CO[C@@H](C)C3,.,.,.,.,.,3%[12.9 µM]
